Compound activity as filed in PubChem BioAssay.
Compounds with a hit are over-represented: about 3.4% of the library has one in this group of screens.
PP5 inh – blocks human protein phosphatase 5 activity; P53041; purified PP5c, OMFP substrate fluorescence; inhibition, % at 6.7 µM; 320,000 compounds, 0.18% hits;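 active = inhibition above the campaign's mean inhibition across all tested compounds plus 3 SD, cut at about 9.5% in these data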;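 note: 0% = DMSO only and 100% = 100 µM cantharidin control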
Target sequence (P53041 whole entry, looked up): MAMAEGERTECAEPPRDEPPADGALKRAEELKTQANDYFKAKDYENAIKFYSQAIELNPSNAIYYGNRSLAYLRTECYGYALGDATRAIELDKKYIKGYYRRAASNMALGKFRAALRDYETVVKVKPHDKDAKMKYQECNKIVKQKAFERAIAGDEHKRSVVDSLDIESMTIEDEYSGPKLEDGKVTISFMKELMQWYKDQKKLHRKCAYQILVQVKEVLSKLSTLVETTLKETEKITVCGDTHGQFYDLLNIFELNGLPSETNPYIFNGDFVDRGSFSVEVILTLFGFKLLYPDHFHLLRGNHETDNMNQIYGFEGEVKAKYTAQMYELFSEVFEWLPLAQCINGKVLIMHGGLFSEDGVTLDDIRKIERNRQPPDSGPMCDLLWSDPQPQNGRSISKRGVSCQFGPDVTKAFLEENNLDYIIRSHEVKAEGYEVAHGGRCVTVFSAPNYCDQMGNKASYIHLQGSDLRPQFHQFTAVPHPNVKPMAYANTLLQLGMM
pPAFAH inh – inhibitors of human plasma PAF acetylhydrolase (pPAFAH) | 330,000 compounds, 1.5% hits | recombinant pPAFAH, FP-rhodamine probe fluorescence polarization | Q13093 | inhibition, % at 3.39 µM;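 active = inhibition above the mean inhibition across the screen plus 3 SD, cut at about 25% in these data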;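 note: inhibitors block binding of the rhodamine activity-based probe so polarization drops; 0% = enzyme with DMSO and 100% = wells lacking pPAFAH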
PAFAH1B2 inh – blocks human PAF acetylhydrolase 1b catalytic subunit 2; P68402; recombinant PAFAH1B2, FP-rhodamine activity probe, fluorescence polarization; inhibition, % at 3.39 µM; 340,000 compounds, 1.2% hits;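 active = inhibition above the mean of all tested compounds plus 3 SD, cut at about 24% in these data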;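 note: 0% = enzyme with DMSO and 100% = wells lacking PAFAH1B2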
PP1 inh – PP1-alpha (human) inhibition in PP5 counter-screen; 320,000 compounds, 0.9% hits; P62136; purified PP1alpha, OMFP fluorescence; inhibition, % at 6.7 µM;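 active = inhibition above the mean inhibition of all tested compounds plus 3 SD, computed separately for each screening campaign, cut at about 15% in these data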
PAFAH2 inh – inhibitors of human PAFAH2; recombinant PAFAH2, FP-rhodamine activity probe, fluorescence polarization; Q99487; inhibition, % at 3.39 µM; 340,000 compounds, 0.99% hits;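 active = inhibition above the mean over all tested compounds plus 3 SD, cut at about 30% in these data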;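 note: inhibitors block probe labeling of enzyme so polarization drops; 0% = enzyme with DMSO and 100% = wells lacking PAFAH2 protein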
PAFAH1B3 FP inh – inhibitors of human PAFAH1B3 | Q15102 | recombinant PAFAH1B3, FP-rhodamine probe, fluorescence polarization | inhibition, % at 3.39 µM | 340,000 compounds, 0.28% hits | AID 492972;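 active = inhibition above the screen-wide average of all tested compounds plus 3 SD, cut at about 25% in these data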;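 note: 0% = enzyme with DMSO only and 100% = wells lacking PAFAH1B3 protein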
The depositor's hits bear a star; . = not tested or not shown.

SMILES | PP5 inh | pPAFAH inh | PAFAH1B2 inh | PP1 inh | PAFAH2 inh | PAFAH1B3 FP inh
CC1=NN(C(C#N)c2ccccc2)C(c2ccccc2)C1 (stereo not drawn) | -1 | 5 | . | -7 | . | .
O=C(O)CCN1C(=O)C2C3CC(C2C1=O)C1C(c2ccccc2)c2sc(=O)[nH]c2SC31 (stereo not drawn) | 3 | 1 | 84* | 1 | 10 | 8
O=c1ccc2ccc(Oc3ccc([N+](=O)[O-])cc3Cl)cc2o1 | 1 | 30* | 1 | 0 | 1 | 4
CCN(CC(=O)NCc1ccc(F)cc1)CC(=O)Nc1cc(S(=O)(=O)N(C)C)ccc1C | 0 | 29* | -3 | 1 | 2 | -2
Cc1cc(NC(=O)COC(=O)c2ccc(NS(=O)(=O)c3ccc(C)c(C)c3)cc2)no1 | 5 | -2 | 1 | -3 | 23 | -1
COc1ccc(Oc2c(C=O)c3ccccc3n2C)cc1 | 2 | -2 | 0 | 1 | -9 | -1
O=C(O)c1cccc(Cn2c(Cl)c(/C=N/NC(=O)c3ccccc3Cl)sc2=O)c1 | 1 | 4 | 8 | 1 | 7 | 6
Cc1ccc(Oc2ccc(NC(=O)CSc3n[nH]c(N)n3)cc2)cc1 | 1 | 8 | 3 | 1 | 6 | -12
CC1(C)COC(=S)N1CCC#N | . | . | -4 | . | -9 | 9
CN(CC(=O)Nc1ccc(Cl)c(C(F)(F)F)c1)C(=O)Cc1cccs1 | 2 | 4 | 0 | -3 | 10 | 4
CCSc1nsc(NC(=O)Nc2cccc(F)c2)n1 | -1 | -6 | 5 | 14 | -29 | 0
Cc1ccc(C2CC(=O)NC(SCc3ccccc3)=C2C#N)cc1 (stereo not drawn) | 3 | 30* | 8 | 1 | 0 | 5
CCCNC(=O)c1ccccc1NC(=O)C1=CSCCO1 | 1 | 5 | 6 | -3 | 3 | 1
O=C(N/N=C/C=C\c1ccccc1[N+](=O)[O-])c1ccncc1 | 0 | 7 | 4 | -3 | 18 | 10
O=C(NCc1cccnc1)/C(=C/c1ccc(-c2cccc(C(F)(F)F)c2)o1)NC(=O)c1ccccc1 | 7 | 30* | 5 | 7 | -7 | 5
CCc1ccccc1NC(=O)Nc1cccn(Cc2ccccc2F)c1=O | 1 | 3 | 6 | -1 | 0 | 4
NC(=O)CCN(C(=O)c1cccc(S(=O)(=O)N2CCc3ccccc32)c1)c1ccccc1 | -1 | -1 | 27* | -5 | -3 | 4
Oc1ccc(-c2n[nH]c(=S)n2Cc2ccccc2)cc1 | 2 | -3 | 25* | -4 | 8 | 5
CC1CCC2(CC1)SCC(=O)N2c1ccccc1 (stereo not drawn) | 2 | 8 | 27* | -2 | -1 | 8
COc1ccccc1CNC(=O)COC(=O)c1ccc(C(=O)c2ccccc2)cc1 | . | 24 | 47* | . | -6 | -8
CCc1ccc(S(=O)(=O)Nc2cc3c(cc2N2CCOCC2)n(C)c(=O)c(=O)n3C)cc1 | 5 | 4 | 26* | 2 | 16 | 9
Cc1nc2oc3c(NCc4ccccc4)ncnc3c2c2c1COC(C)(C)C2 | 2 | 27* | 8 | 1 | 8 | 10
O=C(O)Cc1sc(N/N=C\c2ccncc2)nc1-c1ccccc1 | -2 | 25* | -1 | 1 | 4 | 1
O=S(=O)(c1ccc(F)cc1)N1CCC2(CC1)OCCN2S(=O)(=O)c1cccs1 | 1 | 14 | 28* | -4 | 8 | 1
CC1=C(/C=C/C(C)=C/C=C/C(C)=C\C(=O)O)C(C)(C)CCC1 | 2 | 28* | 9 | 11 | 4 | 0
CCc1cc(C(=O)N=Nc2c(O)[nH]c3ccc([N+](=O)[O-])cc23)c2ccccc2n1 | 1 | 33* | -2 | 16* | 1 | 8
COc1ccc(CNc2oc(-c3cccc4ccccc34)nc2C#N)cc1 | 2 | -1 | -3 | -3 | -7 | 2
COc1ccccc1CNC(=O)c1n[nH]c2ccccc12 | -1 | 28* | -1 | 3 | 2 | -1
CCc1ccc(C(=O)Nc2ccc(OC)c(S(=O)(=O)N3CCCCC3)c2)cc1 | 2 | -4 | -5 | 2 | -8 | -9
